For some of these results: Results with a measured potency or affinity are listed apart. Activity calls are given as the source filed them.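 The calls were made as follows, unless noted: active = primary screen inhibitor hit that blocks the TRPC4 channel at some tested dose, yielding a dose curve; inactive = the rest.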
How the values were obtained:
[1] = test system: TRPC4 beta (transient receptor potential cation channel C4), mouse; assay: TRPC4 cation channel opening, retest – cell-based, Fluo4 calcium, HEK293 TRPC4beta/mu-opioid, duplicates, 10 µM, confirmation (AID 2426;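 active = fluorescence ratio normalized to control raised more than 50% in primary screen plus both repeat runs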;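 as to activation: percent rise of integrated ratio over buffer wells lacking compound which define 0%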); settings: Fluo4 calcium fluorescence, at 10 µM; hits give high values
[2] = test system: transient receptor potential cation channel C4 beta (TRPC4), mouse; assay: TRPC4 cation channel opening, second retest – cell-based, second round, Fluo4, HEK293 TRPC4beta/mu-opioid, 1 µM, confirmation (AID 2461;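 active = primary screen active and over 50% activation in each of two duplicate runs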); settings: Fluo4 calcium fluorescence, at 1 µM; hits give high values
[3] = test system: TRPC4 (transient receptor potential cation channel C4 beta), mouse; assay: potentiation of DAMGO EC20 TRPC4 response – cell-based, second round, Fluo-4, HEK293 TRPC4beta/mu-opioid, 1 µM, confirmation (AID 2554;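 active = primary screen hit whose fluorescence ratio, in both repeats, exceeds the weak agonist control mean by 3 SD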); settings: DAMGO EC20, Fluo-4 calcium flux, at 1 µM; hits give high values
[4] = test system: TRPC4 beta (transient receptor potential cation channel C4), mouse; assay: potentiation of DAMGO EC20 TRPC4 response – cell-based, Fluo-4, HEK293 TRPC4beta/mu-opioid, confirmation (AID 2555;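 active = primary screen hit whose calcium fluorescence ratio, in both repeats, exceeds the weak agonist control mean by 3 SD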); settings: DAMGO EC20, Fluo-4 calcium flux, at 10 µM; hits give high values
[5] = molecular target: Short transient receptor potential channel 4 (Mus musculus) (UniProt Q9QUQ5); assay: blockers of DAMGO-evoked TRPC4 calcium flux – cell-based, Fluo4, HEK293 TRPC4beta/mu-opioid, confirmation (AID 2636;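 active = calcium signal cut by more than 3 SD below the full-agonist control yet still positive, in both repeats and the earlier primary screen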); settings: at 10 µM; hits give high values
[6] = molecular target: Short transient receptor potential channel 4 (Mus musculus) (UniProt Q9QUQ5); assay: blockers of DAMGO-evoked TRPC4 calcium flux – cell-based, second round, Fluo4, HEK293 TRPC4beta/mu-opioid, 1 µM, confirmation (AID 2637;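 active = calcium signal ratio cut to more than 3 SD under the fully stimulated control mean yet still positive, in both repeats and the primary screen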); settings: at 1 µM; hits give high values
[7] = molecular target: Short transient receptor potential channel 4 (Mus musculus) (UniProt Q9QUQ5); assay: calcium entry via TRPC4 opening agents – cell-based, HEK293 TRPC4/mu-opioid, Fluo-4 calcium, dose response (AID 434937;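 active = primary screen activator hit with a dose response curve and TRPC4 channel activation at any tested dose; inactive = no activation, no dose response, or not a primary hit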)
[8] = molecular target: Short transient receptor potential channel 4 (Mus musculus) (UniProt Q9QUQ5); assay: potentiation of DAMGO-evoked TRPC4 calcium signal – cell-based, HEK293 TRPC4/mu-opioid, Fluo-4 calcium, EC20 DAMGO, dose response (AID 434941;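 active = earlier screen potentiator hit that boosts the TRPC4 ion channel at some dose, with a dose response; inactive = no potentiation, no dose response, or not a prior hit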;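 also: calcium entry triggered by an EC20 dose of DAMGO at the co-expressed mu-opioid receptor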)
[9] = molecular target: Short transient receptor potential channel 4 (Mus musculus) (UniProt Q9QUQ5); assay: block of DAMGO-driven TRPC4 calcium entry – cell-based, HEK293 TRPC4/mu-opioid, Fluo-4 calcium, dose response (AID 434942)
[10] = molecular target: Short transient receptor potential channel 6 (Mus musculus) (UniProt Q61143); assay: TRPC6 blockade by TRPC4 inhibitor hits – cell-based, HEK293, membrane potential dye, duplicate, selectivity assay for TRPC4 inhibitor project, confirmation (AID 434948;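 active = active in primary screen and both duplicates, each dropping signal beyond three positive-control SD with fluorescence still positive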); settings: HEK293 TRPC6, membrane potential dye fluorescence, at 10 µM, stimulated with maximal-effect acetylcholine; hits give high values
[11] = molecular target: Short transient receptor potential channel 6 (Mus musculus) (UniProt Q61143); assay: TRPC6 opening by TRPC4 activator hits – cell-based, HEK293, membrane potential dye, duplicate, selectivity assay for TRPC4 activator project, confirmation (AID 434950;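 active = membrane potential signal rise above negative control mean plus 3 SD in both duplicates, also active in the earlier TRPC4 screen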); settings: HEK293 TRPC6, membrane potential fluorescence, at 10 µM; activation: hits give high values; outcome: activation
[12] = molecular target: Short transient receptor potential channel 6 (Mus musculus) (UniProt Q61143); assay: positive modulators of mouse TRPC6 channel – HEK293 cells, membrane potential dye, duplicate, selectivity assay for TRPC4 potentiator project, confirmation (AID 434952;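 active = compound raising the membrane signal above positive-control mean plus 3 SD in both repeats, and a primary screen hit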); settings: HEK293 TRPC6, membrane potential dye fluorescence, at 10 µM, maximal acetylcholine added after compound; hits give high values
[13] = molecular target: Short transient receptor potential channel 4 (Mus musculus) (UniProt Q9QUQ5); assay: calcium flux activators in TRPC4/5HT1a cells, counter-screen for TRPC4 activator project, cell-based, second counter screen, HEK293 TRPC4/5HT1a, Fluo-4 (AID 434977;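 active = calcium signal rise above buffer-control mean plus 5 SD in both duplicates, and also a hit in the primary screen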); settings: Fluo-4 calcium flux, at 10 µM; hits give high values
[14] = serotonin-gated TRPC4 signal block – cell-based, second counter screen, HEK293 TRPC4/5HT1a, Fluo-4, counter-screen for TRPC4 inhibitor project, confirmation (AID 434978;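 active = primary screen active whose calcium signal fell more than 3 SD beyond the full-serotonin control mean in both duplicate plates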;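 as to outcome: serotonin given first at submaximal then at maximal dose after compound preincubation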); settings: Fluo-4 calcium flux, at 10 µM, serotonin added to trigger calcium flux; hits give high values
[15] = test system: TRPC4 (mouse), co-expressed with 5HT1a in HEK293; assay: enhancement of serotonin-evoked TRPC4 response – cell-based, second counter screen, HEK293 TRPC4/5HT1a, Fluo-4, counter-screen for TRPC4 potentiator project, confirmation (AID 434979;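 active = signal rise over 3 SD above mean of control wells given weak agonist, in both repeats and first screen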); settings: Fluo-4 calcium flux, at 10 µM, serotonin added at its EC20 dose; hits give high values
[16] = nonspecific calcium rise without TRPC4 – cell-based, HEK293 mu-opioid receptor line, counter-screen for TRPC4 activator project, confirmation (AID 449723;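 active = hit in primary screen, with calcium signal over 5 SD above buffer well mean in both duplicates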;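 also: counter screen cells carry the mu-opioid receptor alone and lack TRPC4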); settings: HEK293 mu-opioid cells, Fluo-4 calcium fluorescence, at 10 µM; hits give high values
[17] = nonspecific potentiation of DAMGO calcium response – cell-based, HEK293 mu-opioid receptor line, counter-screen for TRPC4 allosteric potentiator project, confirmation (AID 449724;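 active = calcium signal rise more than 3 SD above the low-dose agonist control mean, in both duplicate plates and the primary screen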); settings: HEK293 mu-opioid receptor cells, Fluo-4 calcium flux, at 10 µM, compound added before EC20 DAMGO stimulus; hits give high values

Chain of Short transient receptor potential channel 4 (Mus musculus) (Q9QUQ5 whole entry, looked up): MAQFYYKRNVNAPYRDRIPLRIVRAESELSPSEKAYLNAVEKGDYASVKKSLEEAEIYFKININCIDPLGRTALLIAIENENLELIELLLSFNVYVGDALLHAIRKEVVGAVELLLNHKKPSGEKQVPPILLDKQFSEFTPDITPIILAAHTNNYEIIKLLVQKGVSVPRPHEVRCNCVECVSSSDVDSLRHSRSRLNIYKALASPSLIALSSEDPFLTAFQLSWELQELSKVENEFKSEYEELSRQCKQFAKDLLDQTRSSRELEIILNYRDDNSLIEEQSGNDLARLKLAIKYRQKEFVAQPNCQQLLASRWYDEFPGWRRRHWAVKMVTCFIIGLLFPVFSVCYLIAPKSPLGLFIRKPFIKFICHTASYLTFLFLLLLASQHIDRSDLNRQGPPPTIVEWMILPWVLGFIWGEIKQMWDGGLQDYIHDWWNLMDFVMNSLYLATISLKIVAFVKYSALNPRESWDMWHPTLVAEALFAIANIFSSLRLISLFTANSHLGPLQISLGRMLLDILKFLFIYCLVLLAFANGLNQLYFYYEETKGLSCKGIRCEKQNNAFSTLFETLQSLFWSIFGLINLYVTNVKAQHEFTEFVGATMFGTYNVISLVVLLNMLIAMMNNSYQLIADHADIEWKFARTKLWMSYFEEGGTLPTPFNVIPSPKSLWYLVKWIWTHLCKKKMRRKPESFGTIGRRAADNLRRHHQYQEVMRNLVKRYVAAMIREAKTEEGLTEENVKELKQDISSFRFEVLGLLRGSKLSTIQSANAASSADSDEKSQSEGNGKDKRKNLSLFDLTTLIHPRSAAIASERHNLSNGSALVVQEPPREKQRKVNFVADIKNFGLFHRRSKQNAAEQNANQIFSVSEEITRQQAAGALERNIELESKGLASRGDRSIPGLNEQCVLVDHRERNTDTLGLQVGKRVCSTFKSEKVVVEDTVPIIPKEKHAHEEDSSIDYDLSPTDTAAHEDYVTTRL
Chain of Short transient receptor potential channel 6 (Mus musculus) (Q61143 whole entry, looked up): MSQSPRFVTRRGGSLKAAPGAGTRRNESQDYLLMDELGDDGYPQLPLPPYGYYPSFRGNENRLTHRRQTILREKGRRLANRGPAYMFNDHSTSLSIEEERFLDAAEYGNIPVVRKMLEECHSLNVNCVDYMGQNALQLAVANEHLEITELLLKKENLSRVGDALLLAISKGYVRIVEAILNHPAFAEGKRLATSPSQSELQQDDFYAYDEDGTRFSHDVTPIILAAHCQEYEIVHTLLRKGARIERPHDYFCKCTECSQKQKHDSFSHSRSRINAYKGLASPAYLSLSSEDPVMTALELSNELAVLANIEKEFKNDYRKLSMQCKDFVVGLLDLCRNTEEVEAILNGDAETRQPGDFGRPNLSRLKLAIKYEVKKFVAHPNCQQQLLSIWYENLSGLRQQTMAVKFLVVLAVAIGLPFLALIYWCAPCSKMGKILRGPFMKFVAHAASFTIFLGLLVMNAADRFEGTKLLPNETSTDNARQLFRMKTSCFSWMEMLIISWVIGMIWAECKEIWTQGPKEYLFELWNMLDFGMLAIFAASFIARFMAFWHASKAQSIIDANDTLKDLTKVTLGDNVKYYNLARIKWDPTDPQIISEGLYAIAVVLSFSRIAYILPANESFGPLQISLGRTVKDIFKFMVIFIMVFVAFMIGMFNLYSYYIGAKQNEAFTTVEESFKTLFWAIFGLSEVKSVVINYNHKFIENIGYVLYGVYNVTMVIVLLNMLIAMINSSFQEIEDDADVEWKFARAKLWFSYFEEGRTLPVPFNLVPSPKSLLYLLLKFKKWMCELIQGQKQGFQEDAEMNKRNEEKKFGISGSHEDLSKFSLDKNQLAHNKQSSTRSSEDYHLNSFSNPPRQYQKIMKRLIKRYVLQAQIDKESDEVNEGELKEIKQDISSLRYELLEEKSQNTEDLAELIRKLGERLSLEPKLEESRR

COCCSc1ccccc1C(=O)N1CCC(Cc2ccccc2)CC1
inactive: outcome [1] | outcome [2] | outcome [3] | outcome [4] | outcome [5] | outcome [6] | outcome [7] | outcome [8] | outcome [9] | outcome [10] | outcome [11] | outcome [12] | outcome [13] | outcome [14] | outcome [15] | outcome [16] | outcome [17]

CCOc1ccc(CN2CCCC(CNC(=O)c3ccc(F)cc3)C2)cc1CO (stereo not drawn)
inactive: outcome [1] | outcome [2] | outcome [3] | outcome [4] | outcome [5] | outcome [6] | outcome [7] | outcome [8] | outcome [9] | outcome [10] | outcome [11] | outcome [12] | outcome [13] | outcome [14] | outcome [15] | outcome [16] | outcome [17]

Cc1[nH]nc(-c2ccc(O)cc2O)c1-c1nc2ccccc2s1
inactive: outcome [1] | outcome [2] | outcome [3] | outcome [4] | outcome [5] | outcome [6] | outcome [7] | outcome [8] | outcome [9] | outcome [10] | outcome [11] | outcome [12] | outcome [13] | outcome [14] | outcome [15] | outcome [16] | outcome [17]

NCCc1nnc(SCc2ccccc2)o1
inactive: outcome [1] | outcome [2] | outcome [3] | outcome [4] | outcome [5] | outcome [6] | outcome [7] | outcome [8] | outcome [9] | outcome [10] | outcome [11] | outcome [12] | outcome [13] | outcome [14] | outcome [15] | outcome [16] | outcome [17]

N#Cc1ccc(OCC(O)CN2CCN(c3ncc(C(F)(F)F)cc3Cl)CC2)cc1 (stereo not drawn)
active: potentiation [3] 8% | potentiation [15] 12.6%
inactive: outcome [1] | outcome [2] | outcome [4] | outcome [5] | outcome [6] | outcome [7] | outcome [8] | outcome [9] | outcome [10] | outcome [11] | outcome [12] | outcome [13] | outcome [14] | outcome [16] | outcome [17]

C=CCn1c(SCC(=O)c2ccc(NS(=O)(=O)c3ccccc3)cc2)nnc1-c1cccs1
active: potentiation [15] 14%
inactive: outcome [1] | outcome [2] | outcome [3] | outcome [4] | outcome [5] | outcome [6] | outcome [7] | outcome [8] | outcome [9] | outcome [10] | outcome [11] | outcome [12] | outcome [13] | outcome [14] | outcome [16] | outcome [17]

COc1ccc(C(CNC(=O)C2CC2)N(C)C)cc1 (stereo not drawn)
inactive: outcome [1] | outcome [2] | outcome [3] | outcome [4] | outcome [5] | outcome [6] | outcome [7] | outcome [8] | outcome [9] | outcome [10] | outcome [11] | outcome [12] | outcome [13] | outcome [14] | outcome [15] | outcome [16] | outcome [17]

CC(C)c1nc2ccc(Br)cn2c1NC1CCCC1
inactive: outcome [1] | outcome [2] | outcome [3] | outcome [4] | outcome [5] | outcome [6] | outcome [7] | outcome [8] | outcome [9] | outcome [10] | outcome [11] | outcome [12] | outcome [13] | outcome [14] | outcome [15] | outcome [16] | outcome [17]

CC(=O)OCC1O[C@@H](O[C@@H]2C[C@H]3C(C)(C)[C@H](OC(C)=O)CC[C@]3(C)[C@H]3CC[C@]45C[C@]4(CC[C@H]5[C@@H](C)C[C@@H](O)[C@H](O)C(C)(C)O)[C@@]32C)[C@H](O)[C@@H](O)[C@@H]1O (stereo partly drawn)
inactive: outcome [2] | outcome [3] | outcome [4] | outcome [5] | outcome [6] | outcome [7] | outcome [8] | outcome [9] | outcome [10] | outcome [11] | outcome [12] | outcome [13] | outcome [14] | outcome [15] | outcome [17]
active: activation [1] 173% | activation [16] 28.8%

NCC(c1ccc(Cl)cc1Cl)c1c[nH]c2ccccc12 (stereo not drawn)
active: potentiation [15] 18.9%
inactive: outcome [1] | outcome [2] | outcome [3] | outcome [4] | outcome [5] | outcome [6] | outcome [7] | outcome [8] | outcome [9] | outcome [10] | outcome [11] | outcome [12] | outcome [13] | outcome [14] | outcome [16] | outcome [17]

NC(=O)c1nsc(C(=O)N(Cc2ccco2)C(C(=O)NCc2ccccc2)c2ccc(O)cc2)c1N (stereo not drawn)
inactive: outcome [1] | outcome [2] | outcome [3] | outcome [4] | outcome [6] | outcome [7] | outcome [8] | outcome [9] | outcome [10] | outcome [11] | outcome [12] | outcome [13] | outcome [15] | outcome [16] | outcome [17]
active: inhibition [5] 72% | inhibition [14] 40%

O=S(=O)(Cc1ccccc1)N1CCC(c2nc(-c3cccs3)no2)CC1
active: potentiation [4] 13% | potentiation [15] 11.4%
inactive: outcome [1] | outcome [2] | outcome [3] | outcome [5] | outcome [6] | outcome [7] | outcome [8] | outcome [9] | outcome [10] | outcome [11] | outcome [12] | outcome [13] | outcome [14] | outcome [16] | outcome [17]

Cc1ccnc(NC(=O)COC(=O)C23CC4CC(CC(C4)C2)C3)n1
active: potentiation [4] 128% | potentiation [15] 104%
inactive: outcome [1] | outcome [2] | outcome [3] | outcome [5] | outcome [6] | outcome [7] | outcome [8] | outcome [9] | outcome [10] | outcome [11] | outcome [12] | outcome [13] | outcome [14] | outcome [16] | outcome [17]

CCOC(=O)C1=C(C)N(c2ccccc2)C(=O)NC1c1cccc([N+](=O)[O-])c1 (stereo not drawn)
active: potentiation [15] 9.17%
inactive: outcome [1] | outcome [2] | outcome [3] | outcome [4] | outcome [5] | outcome [6] | outcome [7] | outcome [8] | outcome [9] | outcome [10] | outcome [11] | outcome [12] | outcome [13] | outcome [14] | outcome [16] | outcome [17]

Reference: PubChem BioAssay
